ChEMBL document CHEMBL3988442, “University of Dundee, Small-Polar-MMV Screening Library” (2021)

These compounds were tested against Sialic acid-binding Ig-like lectin 9 (Homo sapiens) (UniProt Q9Y336) (assay: Hs-Siglec9 ALPHAscreen SOP 20170721). Settings: 10 µM.
Set-up: scale not given: direction of the effect not stated beside the values

Sialic acid-binding Ig-like lectin 9 (Homo sapiens), sequence (Q9Y336 whole entry): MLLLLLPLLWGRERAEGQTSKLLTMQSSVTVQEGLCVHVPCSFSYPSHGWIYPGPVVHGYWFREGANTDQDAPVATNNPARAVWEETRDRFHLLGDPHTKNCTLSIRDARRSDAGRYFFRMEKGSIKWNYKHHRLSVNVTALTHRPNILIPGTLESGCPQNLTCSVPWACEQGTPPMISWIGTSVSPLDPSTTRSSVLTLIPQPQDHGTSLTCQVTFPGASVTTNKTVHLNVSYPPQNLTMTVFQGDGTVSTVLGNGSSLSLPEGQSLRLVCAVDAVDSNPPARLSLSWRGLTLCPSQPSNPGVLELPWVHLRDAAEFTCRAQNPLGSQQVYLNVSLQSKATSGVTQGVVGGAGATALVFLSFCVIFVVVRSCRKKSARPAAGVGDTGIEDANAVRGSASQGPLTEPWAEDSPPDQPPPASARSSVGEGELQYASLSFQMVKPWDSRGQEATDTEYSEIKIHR

SMILES	Percent Effect [%]
O=C(c1cnccn1)N1CCOCC2(CCN(C3CCOCC3)C2)C1 (stereo not given)	-0.346
CC(C)OCc1ncn2c1CN(Cc1cccs1)CCC2	0.954
O=C(CCN1CCC(C(=O)c2cc(F)ccc2F)CC1)NC1CC1	2.22
CCCC(NC(=O)c1cc(C)ccc1C)c1nnn[nH]1 (stereo not given)	20.1
Cc1ncc(CNC(=O)CCOc2ccccc2)c(C2CCCN2C)n1 (stereo not given)	7.48
CCCc1noc(CCC(=O)N2CCCC2c2noc(C3CC3)n2)n1 (stereo not given)	21.9
CCn1ccnc1CN1CCN(CCOc2ccccc2OC)CC1	3.72
COc1ccc(CN2CCn3cc(CN4CCCCC4)nc3C2)cc1	-4.04
N#CC1(C(=O)N2CCN(Cc3ccon3)CC2)CCC1	6.56
CN1CCOC(CNCc2coc(-c3ccccc3)n2)C1 (stereo not given)	-10.7
O=C(C1=CC2(CCNCC2)c2ccccc21)N1CCCC1	-3.45
COc1ccc(CCN2CCCC2Cn2nc(C)nc2C)cc1 (stereo not given)	-5.48
Cc1ccc(NC(=O)NCCCc2n[nH]c(N)c2C#N)cc1	-1.97
Cc1cc(C)cc(NC(=O)CN2CCCC(n3cncn3)C2)c1 (stereo not given)	6.56
CC(CNc1cncc(-n2cccn2)n1)N(C)c1ccccc1 (stereo not given)	7.11
CCC(C)(C)NC(=O)CN(C)C(c1cccc(F)c1)c1ccccn1 (stereo not given)	15.1
O=C(C1CCOCC1)N1CCC2(CC1)CC(Oc1ccccc1)CO2 (stereo not given)	5.89
CCOc1cc(C(=O)N2CCCC(c3noc(C)n3)C2)ccn1 (stereo not given)	13.6
O=C1[C@@H]2CCN(Cc3ccoc3)C[C@@H]2OCCN1Cc1cccnc1	5.81
Cc1cc(C)n(CC2CCCN2C(=O)CCCc2ccccn2)n1 (stereo not given)	0.753

SMILES	Percent Effect [%]
O=C(Nc1nc2c(s1)CCC2)c1cccnc1N1CCOCC1	-0.88
Cc1ncsc1C(=O)NC1CCN(Cc2cccnc2)CC1	18.2
CCN1CCN(c2ncc(-c3cc(C)no3)c(-c3ccc(C)s3)n2)CC1	2.04
COc1ccc(C2CCCN2C(=O)NCCNc2ncccn2)cc1 (stereo not given)	-2.28
COCCN1C(=O)C[C@H]2[C@H]1CCN2Cc1ccc(OC)cc1	-2.04
O=C(NCCc1cccs1)[C@H]1CO[C@H]2CCNC[C@H]2C1	-4.42
Cc1cnn(CCNCc2ccc(OCc3csc(C)n3)cc2)c1	8.64
O=C(CN1CCCC(O)C1)NC(=O)NCc1cccs1 (stereo not given)	-8.38
Cc1cc(C[S+]([O-])CC(=O)Nc2c(C)cccc2C)no1 (stereo not given)	7.26
COCCN1CCC2(CC1)CC(COC)N(c1ncccn1)C2 (stereo not given)	1.5
Cc1noc([C@H]2C[C@H]3OCC[C@H]3N(S(=O)(=O)C3CC3)C2)n1	7.79
O=C(Cc1cccc(F)c1)NCCNCc1ccco1	-0.647
CC(=O)Nc1cccc(C(=O)Nc2cnc3n2CCCC3)c1	0.164
Cc1nc(C)n(CC2CCCN2CC(=O)NCc2ccco2)n1 (stereo not given)	4.18
O=C(c1n[nH]c2ccccc12)N1CCCC1c1noc(C2CC2)n1 (stereo not given)	0.249
Cn1cc(N2CCCC(NCc3cccc4c3OCCCO4)C2)cn1 (stereo not given)	1.61
CC(C)c1noc(C(C)N2CCN(CCN3CCCC3=O)CC2)n1 (stereo not given)	9.09
Cc1cc(S(=O)(=O)N2CCCc3ccc(F)cc32)sc1C(=O)O	0.802
Cc1nc(C2CCCN2CCCNS(C)(=O)=O)no1 (stereo not given)	1.41
Cc1ncsc1CN1CC[C@H]2OCC[C@@]2(C(=O)NC(C)C)C1	-6.45

What follows are compounds tested on Trypanosoma cruzi (assay: Trypanosoma cruzi phosphomannomutase and mannose-1-phosphate guanylyltransferase assay). Settings: 10 µM.
Type: functional
Set-up: scale not given: direction of the effect not stated beside the values

SMILES	Percent Effect [%]
O=C(c1cnccn1)N1CCOCC2(CCN(C3CCOCC3)C2)C1 (stereo not given)	3.54
CC(C)OCc1ncn2c1CN(Cc1cccs1)CCC2	-2.25
O=C(CCN1CCC(C(=O)c2cc(F)ccc2F)CC1)NC1CC1	-0.0974
CCCC(NC(=O)c1cc(C)ccc1C)c1nnn[nH]1 (stereo not given)	7.89
Cc1ncc(CNC(=O)CCOc2ccccc2)c(C2CCCN2C)n1 (stereo not given)	-6.32
CCCc1noc(CCC(=O)N2CCCC2c2noc(C3CC3)n2)n1 (stereo not given)	-0.85
CCn1ccnc1CN1CCN(CCOc2ccccc2OC)CC1	6.39
COc1ccc(CN2CCn3cc(CN4CCCCC4)nc3C2)cc1	-0.888
N#CC1(C(=O)N2CCN(Cc3ccon3)CC2)CCC1	-7.84
CN1CCOC(CNCc2coc(-c3ccccc3)n2)C1 (stereo not given)	-5.57
O=C(C1=CC2(CCNCC2)c2ccccc21)N1CCCC1	-7.53
COc1ccc(CCN2CCCC2Cn2nc(C)nc2C)cc1 (stereo not given)	-0.85
Cc1ccc(NC(=O)NCCCc2n[nH]c(N)c2C#N)cc1	-3.12
Cc1cc(C)cc(NC(=O)CN2CCCC(n3cncn3)C2)c1 (stereo not given)	8.08
CC(CNc1cncc(-n2cccn2)n1)N(C)c1ccccc1 (stereo not given)	0.374
CCC(C)(C)NC(=O)CN(C)C(c1cccc(F)c1)c1ccccn1 (stereo not given)	-3.56
O=C(C1CCOCC1)N1CCC2(CC1)CC(Oc1ccccc1)CO2 (stereo not given)	0.595
CCOc1cc(C(=O)N2CCCC(c3noc(C)n3)C2)ccn1 (stereo not given)	-2.15
O=C1[C@@H]2CCN(Cc3ccoc3)C[C@@H]2OCCN1Cc1cccnc1	-2.76
Cc1cc(C)n(CC2CCCN2C(=O)CCCc2ccccn2)n1 (stereo not given)	-3.76

SMILES	Percent Effect [%]
O=C(Nc1nc2c(s1)CCC2)c1cccnc1N1CCOCC1	-4.19
Cc1ncsc1C(=O)NC1CCN(Cc2cccnc2)CC1	5.43
CCN1CCN(c2ncc(-c3cc(C)no3)c(-c3ccc(C)s3)n2)CC1	-5.34
COc1ccc(C2CCCN2C(=O)NCCNc2ncccn2)cc1 (stereo not given)	-7.83
COCCN1C(=O)C[C@H]2[C@H]1CCN2Cc1ccc(OC)cc1	-9.45
O=C(NCCc1cccs1)[C@H]1CO[C@H]2CCNC[C@H]2C1	-4.99
Cc1cnn(CCNCc2ccc(OCc3csc(C)n3)cc2)c1	10.2
O=C(CN1CCCC(O)C1)NC(=O)NCc1cccs1 (stereo not given)	-5.16
Cc1cc(C[S+]([O-])CC(=O)Nc2c(C)cccc2C)no1 (stereo not given)	0.187
COCCN1CCC2(CC1)CC(COC)N(c1ncccn1)C2 (stereo not given)	1.48
Cc1noc([C@H]2C[C@H]3OCC[C@H]3N(S(=O)(=O)C3CC3)C2)n1	-1.19
O=C(Cc1cccc(F)c1)NCCNCc1ccco1	-3.37
CC(=O)Nc1cccc(C(=O)Nc2cnc3n2CCCC3)c1	-1.46
Cc1nc(C)n(CC2CCCN2CC(=O)NCc2ccco2)n1 (stereo not given)	0.979
O=C(c1n[nH]c2ccccc12)N1CCCC1c1noc(C2CC2)n1 (stereo not given)	8.4
Cn1cc(N2CCCC(NCc3cccc4c3OCCCO4)C2)cn1 (stereo not given)	0.472
CC(C)c1noc(C(C)N2CCN(CCN3CCCC3=O)CC2)n1 (stereo not given)	-2.17
Cc1cc(S(=O)(=O)N2CCCc3ccc(F)cc32)sc1C(=O)O	-1.85
Cc1nc(C2CCCN2CCCNS(C)(=O)=O)no1 (stereo not given)	7.14
Cc1ncsc1CN1CC[C@H]2OCC[C@@]2(C(=O)NC(C)C)C1	-3.25
